In all, about 63,000 compounds went through this assay and about 30 (0.05%) were called active. How the calls were made is not given here. Only a sample is shown.
The compounds below were run against G protein-activated inward rectifier potassium channel 2 (Homo sapiens) (UniProt P48051) (assay: opens human GIRK2 potassium channels (AID 1259325)). Conditions: HEK293-GIRK2 thallium flux, Thallos fluorescence, MPD.
Chain of G protein-activated inward rectifier potassium channel 2 (Homo sapiens) (P48051 whole entry, looked up): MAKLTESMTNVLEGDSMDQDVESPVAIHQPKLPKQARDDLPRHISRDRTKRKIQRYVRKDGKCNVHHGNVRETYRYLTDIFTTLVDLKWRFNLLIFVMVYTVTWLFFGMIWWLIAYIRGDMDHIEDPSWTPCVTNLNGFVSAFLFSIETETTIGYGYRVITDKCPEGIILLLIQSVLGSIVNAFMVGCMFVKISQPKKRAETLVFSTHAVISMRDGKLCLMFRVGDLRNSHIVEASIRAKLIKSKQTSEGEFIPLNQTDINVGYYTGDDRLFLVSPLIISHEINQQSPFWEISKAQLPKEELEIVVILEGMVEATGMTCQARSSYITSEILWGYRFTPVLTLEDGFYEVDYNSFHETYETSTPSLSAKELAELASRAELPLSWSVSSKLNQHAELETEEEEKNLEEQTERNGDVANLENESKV

outcome, inactive:
Cc1nc(-c2ccc(N3CCN(C(=O)NCc4ccc(F)cc4)CC3)nc2)no1
O=C(Cc1ccc(F)cc1)N1CC(c2nc(-c3cccnc3)no2)C1
CCc1cc(=O)n(CCNC(=O)COc2ccc(F)cc2F)cn1
COc1ccc(S(=O)(=O)Nc2ccc3c(c2)N(C(=O)c2ccccc2)CCC3)cc1F
NC(=O)c1ccccc1OCC#CCNC(=O)c1ccc(=O)[nH]c1
COC(=O)c1ccc2c(=O)n(-c3cc(OC)cc(OC)c3)c(N3CCSCC3)nc2c1
Cc1cc(C(=O)Nc2nc(C(=O)N3CCN(c4cc(Cl)ccc4C)CC3)co2)no1
Cc1nc(-c2cccc(NC(=O)c3coc(NC(=O)c4cnccn4)n3)c2)cs1
COc1ccc(NC(=O)Cn2c(=O)nc(N3CCC(C)CC3)c3ccccc32)cc1Cl
CC(C)c1nnc(C2CCN(Cc3cccnc3)CC2)o1
CN1CCC(n2cnc(-c3ccc(F)cc3)c2-c2ccnc(N)n2)CC1
Cc1ccccc1N1CCN(c2nccn3c(=O)n(CC(=O)Nc4ccc(Cl)cc4)nc23)CC1
Cn1c(=O)c2c(nc(SCCO)n2Cc2ccccc2)n(C)c1=O
O=C(CSc1nnc(Cn2ccc(=O)[nH]c2=O)o1)N1CCC(Cc2ccccc2)CC1
COc1ccc(-c2cc3nn(CC(=O)NCc4ccccc4Cl)c(=O)n3c(C)n2)cc1
COc1cccc(NC(=O)c2cn(CC(O)c3ccccc3)nn2)c1 (configuration not stated)
CN(C)CCn1c2c(c(=S)[nH]c1=O)CCC2
CCOC(=O)CCC(=O)N1CCN(Cc2csc(-c3ccccc3)n2)CC1
Cc1cc(N2CCN(C(=O)NC3CCCC3)CC2)ncn1
COc1ccc(C)cc1N1CCn2c1nc1c2c(=O)n(Cc2cccc(C)c2)c(=O)n1C
Nc1nc(Nc2ccc(F)c(F)c2)ncc1[N+](=O)[O-]
O=C(NCc1cccs1)N1C2CCC1COC2
CN1CCC(CNC(=O)c2cc(Br)ccc2Cl)CC1
COc1ccccc1C(=O)NCCN1CCN(c2ccccc2OC)CC1
CCNC(=O)c1cn(-c2ccc(SCC(=O)Nc3ccc(C)cc3)nn2)cn1
Cn1cnnc1SCCNC(=O)CNC(=O)c1ccc(=O)[nH]c1
CC(C)c1ccccc1NC(=O)Cc1cc(=O)[nH]c(SCc2ccc(F)cc2)n1
O=C(NCc1ccccc1)Nc1nnc(-c2ccco2)o1
NC(=O)c1ccccc1OCC#CCNC(=O)C1CCC1
Cc1cc(C(O)CCNC(=O)Nc2ccccc2)c(C)o1 (configuration not stated)
C#CCSc1nnc(N2CCN(c3ccccc3OC)CC2)s1
O=C(c1ccncc1)N1CCc2cc(S(=O)(=O)N3CCOCC3)ccc21
COc1ccc(NC(=O)C(=O)NCCC2=CCCCC2)cc1Cl
COc1ccc(-n2c(C)c(C)n3c4c(=O)n(CC(C)C)c(=O)n(C)c4nc23)cc1
CCOc1ccccc1C(=O)Nn1cnc2c(cnn2-c2cccc(Cl)c2)c1=O
CCN(CC)C(=O)Oc1ccc2c(=O)c(-c3ccc(Br)cc3)coc2c1
COc1ccccc1N1CCN(CCNC(=O)c2ccc(F)cc2)CC1
CCOC(=O)c1ccc(NC(=O)c2coc(NC(=O)C3CC3)n2)cc1
CCN(CC)c1ccc(-c2noc(CN3CCN(c4cccc(C)c4)CC3)n2)cn1
CCCCCn1c(=O)c2c(nc3n2CC(C)CN3c2ccc(Oc3ccccc3)cc2)n(C)c1=O (configuration not stated)
Cc1cc(C(=O)NCC#CCOc2ccc3c(c2)OCO3)c(C)o1
COc1cc(OC)cc(N(C)S(=O)(=O)c2ccsc2-c2nc(-c3cccc(C)c3)no2)c1
O=C(CSc1nnc(-c2ccc(Cl)cc2)c2ccccc12)N1CCOCC1
Cc1csc(SCC2CCN(S(=O)(=O)c3cccc(C(F)(F)F)c3)CC2)n1
CC(C)(C)OC(=O)COc1ccc2c(c1)O/C(=C\c1cc(Cl)cc3c1OCOC3)C2=O
Cc1nc(SCc2ccccc2)[nH]c(=O)c1CC(=O)Nc1ccc(C(C)C)cc1
Cc1ccc(S(=O)(=O)N(Cc2ccc(Cl)cc2)C(=O)N2CCN(C)CC2)cc1
COc1ccc(C)c2sc(N(CCCn3ccnc3)C(=O)/C=C/c3cccs3)nc12
CCC(C(=O)Nc1cc(F)ccc1F)n1cc(-c2nc(-c3cnccn3)no2)ccc1=O (configuration not stated)
COc1cc(NC(=O)Cn2cnc3c(-c4ccc(Cl)cc4)csc3c2=O)cc(OC)c1
COc1ccccc1OCC#CCNC(=O)c1cnccn1
Cc1cc(C)c2c(c1)c(=O)c1c(n2C)CCN(C(=O)Nc2cc(Cl)ccc2C)C1
COc1ccc(C2(CNC(=O)C3CCN(S(C)(=O)=O)CC3)CCOCC2)cc1
O=C(CSc1cc(C(F)(F)F)c2cc3c(cc2n1)OCO3)NCc1ccco1
O=C(Cc1ccc(NS(=O)(=O)c2c(F)cccc2F)cc1)NCc1cccs1
Cc1nn(-c2ncc(NC(=O)c3cccc4ccccc34)cn2)c(C)c1C
Cc1nc(C)c(-c2nnc(NC(=O)COc3cccc4c3OC(C)(C)C4)o2)s1
COc1ccc(F)cc1S(=O)(=O)N1CCN=C1c1ccccc1
O=C(CSCc1ccccc1)Nc1cnoc1
COc1ccc(Cn2cc(S(=O)(=O)N3CCCCC3)ccc2=O)cc1F
O=C(CC1CCCC1)N(CCc1cccs1)Cc1ccoc1
Cc1cc(SCC(=O)c2ccc3c(c2)OCO3)nc(C(C)C)n1
C=C(C)COc1ccc(-c2nc(N)nc(C(F)(F)F)c2-c2ccccc2OC)c(O)c1
CCOC(=O)C1CCc2sc(NC(=O)C3CCCN(Cc4nc(-c5cccnc5)no4)C3)nc21 (configuration not stated)
CCOC(=O)CN1CCC(c2nnc(-c3ccc(F)cc3)o2)CC1
CCOC(=O)c1cnn2ccc(NC(=O)C(c3ccccc3)c3ccccc3)cc12
O=C1CC(c2nc3ccccc3n2CCOc2ccccc2)CN1c1ccccc1 (configuration not stated)
COc1ccccc1N1CCN(CC(=O)N2CCN(S(C)(=O)=O)CC2)C1=O
COc1ccccc1NC(=O)CN1N=NC2C(=O)N(c3ccc(F)c(F)c3)C(=O)C21 (configuration not stated)
CCOc1ccc(C2C(C(=O)c3sc(C)nc3C)=C(O)C(=O)N2CCCN(C)C)cc1 (configuration not stated)
CN(C)C(CNC(=O)C1c2ccccc2Oc2ccccc21)c1cccn1C (configuration not stated)
CCCN(C)c1nccn2c(=O)n(CC(=O)Nc3cccc(CC)c3)nc12
CCOC(=O)c1ccc(NC(=O)Cn2ccn(Cc3ccc(Cl)cc3)c(=O)c2=O)cc1
Cc1nc(C)c(-c2ccc(=O)n(CCNC(=O)C3CCN(S(C)(=O)=O)CC3)n2)s1
O=C(c1ccc2c(c1)OCO2)N1CCC(CSc2ccccn2)CC1
COc1ccc(S(=O)(=O)N2CCCOC2CNC(=O)C(=O)NCc2ccc(C)cc2)cc1OC (configuration not stated)
Cn1c(=O)n(CCc2ccccc2)c(=O)c2c(N3CCN(C(=O)c4ccco4)CC3)ccnc21
COc1cccc(CSc2nc(C)c(CC(=O)NCc3cccs3)c(=O)[nH]2)c1
COc1ccc(NC(=O)CSc2nnc(C3CC(=O)N(c4ccc(C)cc4)C3)o2)cc1 (configuration not stated)
O=C(O)CCC/C=C\C[C@@H]1C(/C=C/[C@@H](O)COc2cccc(C(F)(F)F)c2)[C@H](O)C[C@@H]1O (some centres not stated)
O=C(CSc1ccc(-c2nc(-c3ccccc3)no2)cn1)NCc1ccc2c(c1)OCO2
CCCNC(=O)Cn1nc2c(c1NC(=O)COc1ccccc1F)CSC2
O=C(COc1ccc(Cl)cc1)Nc1ccc(N2CCCCS2(=O)=O)cc1
O=C1CC(C(=O)Nc2ccccc2Cl)n2c(nc3ccccc32)N1 (configuration not stated)
COCCNC(=O)c1[nH]c2ccccc2c1NC(=O)c1cccc(C)c1
COc1cc(/C=C2\Oc3c4c(cc(C)c3C2=O)OCN(C2CC2)C4)cc(OC)c1OC
CCc1ccc(NC(=O)NCCNc2cc(Nc3ccccn3)ncn2)cc1
Cc1cc(C)n(-c2cc(SCC(=O)N3CCCC3)ncn2)n1
COc1ccc(-c2ccc(C)c(NC(=O)c3cc4ccccc4oc3=O)c2)nn1
Cn1cccc(C(=O)Nc2ccc3c(c2)CCC(=O)N3)c1=O
O=C(CCn1c(=O)oc2ccc(Cl)cc21)N1CCN(c2ccccc2Cl)CC1
COc1cccc(OCc2nc3c(C)cccc3[nH]2)c1
CCC(C)c1ccc(Cn2c(CO)nc3ccccc32)cc1 (configuration not stated)
CC(=O)c1cccc(NC(=O)CCCn2cnc(-c3ccc(F)cc3)cc2=O)c1
COCCn1c(SCc2nc(-c3ccc(Cl)cc3)no2)nc2cc3c(cc2c1=O)OCO3
CCOc1cc(C(=O)Nc2ccc3c(c2)N(C(C)=O)CCC3)cc(OCC)c1OCC
Cn1cnnc1SCc1cc(=O)c(OCC(=O)NCc2ccco2)co1
COC(=O)c1[nH]c(C)c(C(O)=C2C(=O)C(=O)N(CCCN(C)C)C2c2cccs2)c1C (configuration not stated)
O=C(Nc1nc(-c2cc3ccccc3o2)cs1)c1ccc(S(=O)(=O)N2CCOCC2)cc1
Cc1ccnc(Nc2cc(NCCNC(=O)Nc3cccc(Cl)c3)ncn2)c1
COc1cccc(NC(=O)CSc2ncc(S(=O)(=O)c3ccc(Cl)cc3)c(=O)[nH]2)c1
O=S(=O)(Cc1nc(-c2cccc(Cl)c2)no1)c1ccccc1

From PubChem BioAssay AID1259325 (C. David Weaver Laboratory, Vanderbilt University, 2017)
